Measured values taken from PubChem BioAssay (NCATS).
Inconclusive results are not listed. A call without a number means that no potency is given here. A structure can be active in one record and inactive in another. Activity calls are given as the source filed them. Unless noted, calls follow the shape of the dose curve; as a rule, active = well fitted curve in the direction sought with a large enough effect; inconclusive = small, poorly fitted or top-dose-only effect, or another doubt; inactive = no such curve, though single readings can be large; an effect the other way counts as inactive or inconclusive.

What was measured:
[1] = Cytometric Cell-Based qHTS for Inhibitors of the mTORC1 Signaling Pathway in MEF (Tsc2-/-, p53-/-) Cells (AID 2660);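 also: percent of cells above a phospho-rpS6 to PI ratio cutoff in each well; series mostly up to about 38 µM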
How it was run: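 Tsc2-/-, p53-/- MEFs (empty vector) exposed to compound 24 h at 37 C, fixed, stained with Alexa-488 anti-phospho-rpS6 Ser235/236 and propidium iodide. Acumen laser scanning; phospho-S6/PI ratio thresholded against 7.5 nM rapamycin, reported as % positive cells.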

[2] = High Content Imaging Cell-Based qHTS for Inhibitors of the mTORC1 Signaling Pathway in MEF (Tsc2-/-, p53-/-) Cells (AID 2666);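 also: percent of cells scored positive for phospho-rpS6 Ser235/236 immunostaining by imaging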
How it was run: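 Phospho-rpS6 (Ser235/236) immunofluorescence, normalized and scored as % positive cells using rapamycin and DMSO controls, was read in empty-vector Tsc2-/-, p53-/- MEFs after 24 h compound exposure at 37 C; propidium iodide counted cells.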

[3] = High Content Imaging Cell-Based qHTS for Inhibitors of the mTORC1 Signaling Pathway in MEF Cells (AID 2667);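 also: Tsc2-/- p53-/- MEFs stably re-expressing wild-type Tsc2 exposed 24 h; series mostly up to about 38 µM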
How it was run: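 WT MEFs (Tsc2-/-, p53-/- re-expressing Tsc2), in DMEM + 10% FBS, were treated with compound for 24 h at 37 C. Cells were then fixed and stained for phospho-rpS6 Ser235/236 with propidium iodide as cell count. Values are % positive cells, with thresholds set against rapamycin-treated cells.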

[4] = Cytometry Cell-Based qHTS for Inhibitors of the mTORC1 Signaling Pathway in MEF cells (AID 2668);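 also: Tsc2-/- p53-/- mouse embryonic fibroblasts stably re-expressing wild-type Tsc2; percent cells positive for phospho-rpS6 Ser235/236 relative to propidium iodide stain; series mostly up to about 38 µM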
How it was run: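 Phospho-rpS6 (Ser235/236) immunofluorescence over PI signal, scored as % positive cells using thresholds from 7.5 nM rapamycin and DMSO wells, after 24 h compound exposure of WT-Tsc2-rescued Tsc2-/-, p53-/- MEFs. PI cell count recorded for viability.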

[5] = Validation screen for small molecules that induce DNA re-replication in MCF 10A normal breast cells (AID 463097); also: nearly all actives have a fitted effect of over 60% in size
How it was run: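 Read-out is Hoechst total nuclear intensity by fluorescence scanning imager, flagging increased high-DNA-content nuclei. Compounds were incubated with MCF 10A cells for 48 hr (37 C, 5% CO2) before 40 min staining.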

[6] = biological target: Ubiquitin carboxyl-terminal hydrolase 2 (Homo sapiens) (UniProt O75604); experiment: qHTS Validation Assay for Inhibitors of Ubiquitin-specific Protease USP2a Using CHOP2 as the Reporter (AID 463106)
How it was run: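 USP2 core (10 nM final) was preincubated with compound 30 min at RT in pH 8.0 Tris/CaCl2/beta-ME/CHAPS buffer. Ub-CHOP2 and reporter substrate (25 nM final each) were then added, with fluorescence (Ex 485/Em 531) read after 60 min. Data were normalized to NEM full inhibition and fitted to concentration-response curves.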

[7] = biological target: DNA polymerase III PolC-type (Bacillus subtilis (strain 168)) (UniProt P13267); experiment: qHTS Validation Assay for the Inhibitors of DNA Replication in Gram-Positive Bacteria (AID 485295);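 also: reconstituted holoenzyme with PolC plus beta clamp SSB and primase; PicoGreen fluorescence of double-stranded DNA made on primed circular M13 template; series mostly up to about 57 µM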
How it was run: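 Double-stranded DNA product detected by PicoGreen fluorescence after EDTA quench. Compound incubated with B. subtilis holoenzyme (PolC, beta subunit, SSB, primase) before substrate addition; primed replication of M13Gori with dNTPs and NTPs at room temperature; DMSO defines 0% inhibition.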

[8] = biological target: Tumor susceptibility gene 101 protein (Homo sapiens) (UniProt Q99816); experiment: qHTS Validation Assay for Iinhibitors of HIV-1 Budding by Blocking the Interaction of PTAP/TSG101 (AID 485342; calls by dose curve)
How it was run: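 Fluorescence polarization of 50 nM FITC-PTAP peptide bound to 10 uM Tsg101 binding domain was read after 20 min room-temperature incubation with compounds, in 10 mM HEPES pH 7.5, 0.15 M NaCl, 0.01% Tween 20.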

[9] = biological target: Beta-2 adrenergic receptor (Homo sapiens) (UniProt P07550); experiment: qHTS validation assay of beta-arrestin-biased ligands of beta2-adrenergic receptor (AID 485366)
How it was run: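 Tango cells expressing recombinant beta2-AR and beta-arrestin with tTA-driven luciferase, in DMEM with 1% FBS. Compounds were titrated up to 46 microM for 18 hr at 37 degrees C. Luminescence was read 15 min after substrate; curves were fitted and class-assigned.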

[10] = Quantitative high throughput screen for delayed death inhibitors of the malarial parasite plastid, 96 hour incubation (AID 488745); also: series mostly up to about 29 µM; nearly all actives have a fitted effect of over 70% in size
How it was run: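 P. falciparum carrying an integrated firefly luciferase reporter, grown in erythrocytes (2% hematocrit, 0.1% parasitemia final) in RPMI 1640/0.5% Albumax, was exposed to compound for 96 h (two generations) at 37 C, 5% CO2. Luminescence decrease indicated growth inhibition.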

[11] = Quantitative high throughput screen for delayed death inhibitors of the malarial parasite plastid, 48 hour incubation (AID 488752); also: nearly all actives have a fitted effect of over 65% in size
How it was run: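 Erythrocytes infected with P. falciparum carrying an integrated firefly luciferase reporter (2% hematocrit, 0.1% parasitemia final) were exposed to compounds in RPMI 1640/0.5% Albumax for 48 h at 37 C, 5% CO2. Growth inhibition was scored as reduced luminescence.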

[12] = biological target: Thioredoxin reductase 1, cytoplasmic (Rattus norvegicus) (UniProt O89049); experiment: qHTS Assay for Substrates of Mammalian Selenoprotein Thioredoxin Reductase 1 (TrxR1) (AID 488772);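 also: NADPH fluorescence in the first read after selenite addition and not the 8 min delta; series mostly up to about 57 µM; a drop in NADPH fluorescence below the no-compound background marks a TrxR1 substrate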
How it was run: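 Quantitative HTS in Tris-HCl buffer at pH 7.5 with EDTA and Tween-20, using rat TrxR1, 400 uM NADPH and 400 uM selenite (final). A fall in initial NADPH fluorescence relative to background marked substrate behaviour.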

[13] = biological target: Thioredoxin reductase 1, cytoplasmic (Rattus norvegicus) (UniProt O89049); experiment: qHTS Assay for Inhibitors of Mammalian Selenoprotein Thioredoxin Reductase 1 (TrxR1) (AID 488773); conditions: Potency: inhibition;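 also: drop in NADPH fluorescence over an 8 min run after selenite addition; series mostly up to about 57 µM; nearly all actives have a fitted effect of over 40% in size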
How it was run: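 Steps: enzyme (90 nM) plus NADPH (400 uM final), 5 min at ~22 deg C; compound added, 15 min; selenite (400 uM final) added; fluorescence followed for 8 min. Concentration-response curves derived from the normalized delta values.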

[14] = biological target: Flap endonuclease 1 (Homo sapiens) (UniProt P39748); experiment: qHTS Validation Assay for the Inhibitors of Human Flap endonuclease 1 (FEN1) (AID 488816); also: potency is read from the fitted curve at half-maximal effect
How it was run: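 Human FEN1 (10 nM) preincubated 15 min at room temperature with compounds, then flap DNA substrate added at 50 nM final. Fluorescence read at 0 and 15 min; concentration-response fitted with four-parameter Hill equation.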

[15] = biological target: M-phase phosphoprotein 8 (Homo sapiens) (UniProt Q99549); experiment: qHTS Validation Assay for Inhibitors for MPP8 Chromodomain Interactions with Methylated Histone Tails (AID 488949); also: nearly all actives have a fitted effect of over 55% in size; also: potency is read from the fitted curve at half-maximal effect
How it was run: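 AlphaScreen proximity signal from streptavidin donor and Ni-chelate acceptor beads (10 ug/mL each) reported binding of MPP8 to trimethyl-K9 H3(1-18) peptide, both at 50 nM. The complex formed 30 min before a 30 min compound exposure at room temperature, in PBS pH 7.4.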

[16] = biological target: Chromobox protein homolog 1 (Homo sapiens) (UniProt P83916); experiment: qHTS Validation Assay for Inhibitors of HP1-beta Chromodomain Interactions with Methylated Histone Tails (AID 488953);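 also: loss of AlphaScreen luminescence from HP1-beta binding biotinylated H3K9me3 peptide; series mostly up to about 110 µM; nearly all actives have a fitted effect of over 50% in size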
How it was run: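 HP1-beta (50 nM) was preincubated 30 min at room temperature with biotinylated H3(1-18)K9me3 peptide (50 nM) in PBS pH 7.4, 0.01% Tween-20, then with compounds 30 min. AlphaScreen signal was read after streptavidin donor/nickel chelate acceptor beads (10 ug/mL final).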

[17] = biological target: Methanococcus maripaludis chaperonin (MmCpn) (UniProt Q6LX38); experiment: High-Throughput Screening for Modulators of Cytosolic Chaperonin Activity: MmCpn Primary Screen (AID 488978);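 also: 50 nM MmCpn enzyme hydrolysing 30 µM ATP at 37 °C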
How it was run: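 ATPase activity of 50 nM MmCpn was assayed with 30 uM ATP, 10 minutes at 37C, after a 5 min compound preincubation at room temperature. ADP production was read as HTRF emission at 590 and 665 nm.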

[18] = biological target: ATP-dependent 6-phosphofructokinase (Trypanosoma brucei brucei) (UniProt O15648); experiment: qHTS Validation Assay to Find Inhibitors of T. brucei phosphofructokinase (AID 485368)
How it was run: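 Activity was read as ADP production by luminescence (ADP-Glo) after 45 min at room temperature. The enzyme was 1.25nM PFK in 0.1M TEA pH 8.0 with 0.5 mM F6P, 0.1mM ATP and 5 mM MgCl2. Compounds were titrated up to 57 uM and % activity normalized to no-enzyme and full-enzyme controls.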

[19] = qHTS Validation Assay to Find Inhibitors of Chronic Active B-Cell Receptor Signaling (AID 485345; active = well fitted curve in the direction sought with a large enough effect in the main read-out, with a control signal flat, not every such curve was filed as active)
How it was run: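 TMD8 ABC-DLBCL cells stably carrying doxycycline-inducible IkappaBalpha–green luciferase fusion plus unfused red luciferase; compounds 46 uM to 3 nM, 4 h at 37C with doxycycline. Corrected green/red luminescence ratio normalized to 10 uM MG-132 and basal cell wells; curves fitted.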

Sequence of DNA polymerase III PolC-type (Bacillus subtilis (strain 168)) (P13267 whole entry, looked up): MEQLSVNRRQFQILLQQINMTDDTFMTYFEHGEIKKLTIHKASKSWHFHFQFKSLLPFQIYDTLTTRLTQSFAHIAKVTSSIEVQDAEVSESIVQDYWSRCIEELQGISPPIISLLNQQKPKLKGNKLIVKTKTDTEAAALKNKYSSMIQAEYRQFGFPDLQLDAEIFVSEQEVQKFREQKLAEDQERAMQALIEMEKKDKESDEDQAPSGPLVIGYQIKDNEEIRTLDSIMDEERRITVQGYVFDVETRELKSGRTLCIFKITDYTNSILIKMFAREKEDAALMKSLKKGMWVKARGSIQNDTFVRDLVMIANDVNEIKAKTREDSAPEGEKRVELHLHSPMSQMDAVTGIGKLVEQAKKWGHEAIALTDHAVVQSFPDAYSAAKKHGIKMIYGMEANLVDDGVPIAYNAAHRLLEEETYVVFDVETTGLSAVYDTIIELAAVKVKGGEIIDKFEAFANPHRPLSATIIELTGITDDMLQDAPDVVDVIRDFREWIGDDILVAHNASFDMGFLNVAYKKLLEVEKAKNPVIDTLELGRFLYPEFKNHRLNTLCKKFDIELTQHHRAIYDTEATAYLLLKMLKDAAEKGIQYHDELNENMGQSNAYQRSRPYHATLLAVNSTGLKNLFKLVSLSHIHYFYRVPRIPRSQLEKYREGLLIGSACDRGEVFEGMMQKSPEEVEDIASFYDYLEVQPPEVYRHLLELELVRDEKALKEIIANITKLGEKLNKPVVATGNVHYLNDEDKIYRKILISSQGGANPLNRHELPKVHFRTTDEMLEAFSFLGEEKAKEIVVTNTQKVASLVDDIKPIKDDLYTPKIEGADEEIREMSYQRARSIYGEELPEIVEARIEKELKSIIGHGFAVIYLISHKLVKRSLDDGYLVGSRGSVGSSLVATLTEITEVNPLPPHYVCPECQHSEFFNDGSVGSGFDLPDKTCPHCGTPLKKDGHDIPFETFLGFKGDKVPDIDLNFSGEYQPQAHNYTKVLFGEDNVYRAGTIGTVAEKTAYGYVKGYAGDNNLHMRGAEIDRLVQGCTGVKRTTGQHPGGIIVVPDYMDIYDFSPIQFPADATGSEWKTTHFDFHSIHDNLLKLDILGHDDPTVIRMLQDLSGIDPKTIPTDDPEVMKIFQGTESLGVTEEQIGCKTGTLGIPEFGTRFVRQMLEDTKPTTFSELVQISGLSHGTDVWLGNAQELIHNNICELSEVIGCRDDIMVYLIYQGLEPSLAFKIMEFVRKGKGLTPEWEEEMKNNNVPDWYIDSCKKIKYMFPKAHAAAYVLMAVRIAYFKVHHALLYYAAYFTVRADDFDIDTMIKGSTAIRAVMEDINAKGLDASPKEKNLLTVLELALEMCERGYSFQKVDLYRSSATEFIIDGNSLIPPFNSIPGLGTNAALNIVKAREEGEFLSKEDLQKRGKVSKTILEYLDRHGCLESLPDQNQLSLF
Sequence of Ubiquitin carboxyl-terminal hydrolase 2 (Homo sapiens) (O75604 whole entry, looked up): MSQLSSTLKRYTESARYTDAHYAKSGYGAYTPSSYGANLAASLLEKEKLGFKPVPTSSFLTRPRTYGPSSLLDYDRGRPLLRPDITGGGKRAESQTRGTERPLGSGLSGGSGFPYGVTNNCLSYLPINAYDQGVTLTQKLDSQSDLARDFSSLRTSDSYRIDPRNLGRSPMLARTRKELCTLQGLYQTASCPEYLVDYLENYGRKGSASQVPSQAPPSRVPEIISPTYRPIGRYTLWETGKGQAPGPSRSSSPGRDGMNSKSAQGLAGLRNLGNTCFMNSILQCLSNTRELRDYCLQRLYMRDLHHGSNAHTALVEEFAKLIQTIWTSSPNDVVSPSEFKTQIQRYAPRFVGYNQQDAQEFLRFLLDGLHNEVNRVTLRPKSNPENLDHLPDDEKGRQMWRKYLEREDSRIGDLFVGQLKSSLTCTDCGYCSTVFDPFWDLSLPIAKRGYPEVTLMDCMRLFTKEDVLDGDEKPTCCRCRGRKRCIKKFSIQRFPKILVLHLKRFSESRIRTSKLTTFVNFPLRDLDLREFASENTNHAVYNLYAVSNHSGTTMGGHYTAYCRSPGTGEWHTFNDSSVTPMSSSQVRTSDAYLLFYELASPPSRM
Sequence of Tumor susceptibility gene 101 protein (Homo sapiens) (Q99816 whole entry, looked up, the tested form may be a part): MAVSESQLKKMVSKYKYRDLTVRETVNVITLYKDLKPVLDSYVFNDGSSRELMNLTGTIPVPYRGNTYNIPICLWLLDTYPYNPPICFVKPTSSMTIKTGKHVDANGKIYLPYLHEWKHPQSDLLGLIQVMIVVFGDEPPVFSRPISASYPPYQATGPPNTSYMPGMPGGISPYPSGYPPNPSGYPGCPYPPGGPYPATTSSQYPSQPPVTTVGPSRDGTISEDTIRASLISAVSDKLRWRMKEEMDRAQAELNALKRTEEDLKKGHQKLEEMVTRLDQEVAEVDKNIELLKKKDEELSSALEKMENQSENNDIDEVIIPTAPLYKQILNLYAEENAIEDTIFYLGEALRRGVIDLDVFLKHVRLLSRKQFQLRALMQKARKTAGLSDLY
Sequence of Flap endonuclease 1 (Homo sapiens) (P39748 whole entry, looked up): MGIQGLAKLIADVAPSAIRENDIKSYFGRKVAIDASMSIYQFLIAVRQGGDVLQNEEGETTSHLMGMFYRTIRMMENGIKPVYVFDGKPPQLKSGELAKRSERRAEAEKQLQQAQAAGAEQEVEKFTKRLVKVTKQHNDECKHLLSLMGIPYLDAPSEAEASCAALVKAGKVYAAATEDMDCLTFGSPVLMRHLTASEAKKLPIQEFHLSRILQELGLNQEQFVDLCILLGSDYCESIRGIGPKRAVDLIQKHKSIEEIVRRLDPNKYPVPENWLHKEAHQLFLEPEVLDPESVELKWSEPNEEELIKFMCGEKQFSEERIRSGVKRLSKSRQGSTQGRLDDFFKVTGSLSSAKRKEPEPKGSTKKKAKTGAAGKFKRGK
Sequence of Beta-2 adrenergic receptor (Homo sapiens) (P07550 whole entry, looked up): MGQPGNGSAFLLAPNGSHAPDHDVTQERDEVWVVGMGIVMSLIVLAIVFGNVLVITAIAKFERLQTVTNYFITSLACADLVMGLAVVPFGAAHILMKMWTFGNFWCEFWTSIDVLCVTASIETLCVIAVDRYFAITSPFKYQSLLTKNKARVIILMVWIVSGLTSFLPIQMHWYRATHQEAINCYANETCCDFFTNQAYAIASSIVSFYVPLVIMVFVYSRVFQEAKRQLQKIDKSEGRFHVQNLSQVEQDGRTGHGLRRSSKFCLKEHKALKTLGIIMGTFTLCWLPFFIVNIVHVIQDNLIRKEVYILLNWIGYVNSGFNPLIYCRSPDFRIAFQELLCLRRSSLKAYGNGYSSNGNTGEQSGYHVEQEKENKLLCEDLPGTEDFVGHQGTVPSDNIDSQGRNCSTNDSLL
Sequence of Methanococcus maripaludis chaperonin (MmCpn) (Q6LX38 1-543): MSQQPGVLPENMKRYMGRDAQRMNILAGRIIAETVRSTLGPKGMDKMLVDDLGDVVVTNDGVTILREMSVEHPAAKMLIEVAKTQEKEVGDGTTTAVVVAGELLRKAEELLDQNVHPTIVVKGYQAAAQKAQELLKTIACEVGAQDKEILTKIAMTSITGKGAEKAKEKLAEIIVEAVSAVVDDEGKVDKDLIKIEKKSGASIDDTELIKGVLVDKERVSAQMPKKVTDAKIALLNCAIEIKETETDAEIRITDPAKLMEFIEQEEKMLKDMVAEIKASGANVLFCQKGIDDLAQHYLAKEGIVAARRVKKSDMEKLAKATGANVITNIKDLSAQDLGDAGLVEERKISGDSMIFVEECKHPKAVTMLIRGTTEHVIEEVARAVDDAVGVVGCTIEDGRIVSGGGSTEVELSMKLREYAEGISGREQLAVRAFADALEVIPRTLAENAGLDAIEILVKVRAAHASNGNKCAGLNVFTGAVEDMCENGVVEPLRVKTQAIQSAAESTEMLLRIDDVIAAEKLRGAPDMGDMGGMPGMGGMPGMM
Sequence of M-phase phosphoprotein 8 (Homo sapiens) (Q99549 whole entry, looked up): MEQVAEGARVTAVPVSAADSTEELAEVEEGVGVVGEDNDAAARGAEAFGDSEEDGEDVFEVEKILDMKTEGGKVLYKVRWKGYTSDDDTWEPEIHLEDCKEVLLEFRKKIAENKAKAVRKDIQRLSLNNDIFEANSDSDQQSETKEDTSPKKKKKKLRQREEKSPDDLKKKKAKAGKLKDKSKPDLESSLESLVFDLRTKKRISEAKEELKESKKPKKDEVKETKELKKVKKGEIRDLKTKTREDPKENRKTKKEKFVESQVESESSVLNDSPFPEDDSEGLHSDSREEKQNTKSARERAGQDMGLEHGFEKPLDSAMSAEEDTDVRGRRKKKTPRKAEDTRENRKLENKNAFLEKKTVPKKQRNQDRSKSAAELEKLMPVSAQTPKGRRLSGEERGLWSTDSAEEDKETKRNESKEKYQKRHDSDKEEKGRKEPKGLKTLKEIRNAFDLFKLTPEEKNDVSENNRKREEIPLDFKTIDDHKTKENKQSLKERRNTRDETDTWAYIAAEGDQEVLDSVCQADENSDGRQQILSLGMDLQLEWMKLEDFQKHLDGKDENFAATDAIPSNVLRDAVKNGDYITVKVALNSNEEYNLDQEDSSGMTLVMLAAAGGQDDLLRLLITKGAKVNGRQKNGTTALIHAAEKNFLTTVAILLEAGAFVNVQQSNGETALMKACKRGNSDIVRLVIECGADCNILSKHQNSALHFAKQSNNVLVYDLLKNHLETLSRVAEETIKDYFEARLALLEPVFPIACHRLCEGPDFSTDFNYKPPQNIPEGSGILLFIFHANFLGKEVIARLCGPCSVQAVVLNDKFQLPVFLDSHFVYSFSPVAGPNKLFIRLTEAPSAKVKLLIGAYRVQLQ
Sequence of Chromobox protein homolog 1 (Homo sapiens) (P83916 whole entry, looked up): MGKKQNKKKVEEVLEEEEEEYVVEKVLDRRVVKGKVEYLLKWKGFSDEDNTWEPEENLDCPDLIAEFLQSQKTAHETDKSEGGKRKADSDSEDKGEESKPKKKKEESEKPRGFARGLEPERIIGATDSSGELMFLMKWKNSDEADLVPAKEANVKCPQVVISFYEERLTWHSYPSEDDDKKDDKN

| SMILES | outcome [1] | Potency [2] | Potency [3] | Potency [4] | Potency [5] | Potency [6] | Potency [7] | outcome [8] | outcome [9] | Potency [10] | Potency [11] | outcome [12] | Potency [13] | Potency [14] | Potency [15] | Potency [16] | outcome [17] | Potency [18] | outcome [19] |
| --- | --- | --- | --- | --- | --- | --- | --- | --- | --- | --- | --- | --- | --- | --- | --- | --- | --- | --- | --- |
| Cc1nc2c(OCc3ccccc3)cccn2c1CC#N | inactive | inactive | inactive | inactive | inactive | inactive | inactive | inactive | inactive | inactive | inactive | inactive | inactive | inactive | inactive | inactive | inactive |  |  |
| COc1ccc(C(=O)NCc2cccnc2)cc1C(=O)NCc1cccnc1 | inactive | inactive | inactive | inactive | inactive | inactive | inactive | inactive | inactive |  | inactive | inactive | inactive | inactive | inactive | inactive | inactive | inactive |  |
| O=C(O)c1cc2cc(F)ccc2[nH]1 | inactive | inactive | inactive | inactive | inactive | inactive | inactive |  | inactive | inactive |  | inactive | inactive | inactive |  | inactive | inactive |  | inactive |
| O=C(O)c1ccccc1Nc1cccc(OCc2ccc3ccccc3n2)c1 | inactive | inactive | inactive | inactive | inactive | inactive | inactive | inactive | inactive |  | inactive | inactive | inactive | inactive | 39.8 µM (active) and inactive |  | inactive |  |  |
| C=CC[C@H](N)C(=O)O | inactive | inactive | inactive | inactive | inactive | inactive | inactive |  | inactive | inactive | inactive | inactive | inactive | inactive | inactive | inactive | inactive |  | inactive |
| NCCC1CCCC(CCN)N1 (stereo not given) | inactive | inactive | inactive | inactive | inactive | inactive | inactive | inactive | inactive | inactive | inactive | inactive | inactive |  | inactive | inactive | inactive |  |  |
| CN(C)CCC(c1ccc(Br)cc1)c1ccccn1 (stereo not given) | inactive | inactive | inactive | inactive | inactive | inactive | inactive | inactive | inactive |  | inactive | inactive | inactive | inactive | inactive | inactive | inactive | inactive |  |
| N[C@@H](Cc1ccc(F)cc1)C(=O)O | inactive | inactive | inactive | inactive | inactive | inactive | inactive | inactive | inactive |  |  | inactive | inactive |  | inactive | inactive | inactive | inactive |  |
| NS(=O)(=O)c1cccc2c1c([N+](=O)[O-])cc1nc(O)c(O)nc12 | inactive | inactive | inactive | inactive | inactive | inactive | inactive | inactive | inactive | inactive |  |  | inactive | inactive | inactive |  | inactive |  |  |
| Oc1cc(O)c2c(c1)O[C@H](c1ccc(O)c(O)c1)[C@@H](O)C2 | inactive | inactive | inactive | inactive | inactive | inactive | inactive | inactive |  |  | inactive | inactive | inactive | 4.74 µM (active) | inactive |  | inactive |  |  |
| O=C(O)C1=CCCN(CCON=C(c2ccccc2)c2ccccc2)C1 | inactive | inactive | inactive | inactive | inactive | inactive | inactive | inactive | inactive | inactive | inactive | inactive | inactive | inactive | inactive |  | inactive |  |  |
| CC1CCN=C(N)S1 (stereo not given) | inactive | inactive | inactive | inactive | inactive | inactive | inactive |  | inactive |  |  |  | inactive | inactive | inactive | inactive | inactive | inactive | inactive |
| CCCCS(=N)(=O)CC[C@H](N)C(=O)O (stereo not given in full) | inactive | inactive | inactive | inactive | inactive | inactive | inactive |  | inactive | inactive | inactive | inactive | inactive | inactive | inactive | inactive | inactive |  | inactive |
